Measured values taken from PubChem BioAssay AID1645858 (Buhrlage Lab, Dana-Farber Cancer Institute and Novartis …, 2021).
Out of some 47,000 compounds screened, about 330 (0.7%) were called active. Cut-off read from the data, not from the text of the source: active = inhibition above about 30%; inactive = the rest. Only a selection was taken, and actives are over-represented in it overall.

Target: OTU domain-containing protein 3 (Homo sapiens) (UniProt Q5T2D3)
Assay: inhibitors of human OTUD3 deubiquitinase (AID 1645858)
Details: purified OTUD3, Ub-rhodamine fluorescence, 2 h; at 25 µM; active compounds read high

OTU domain-containing protein 3 (Homo sapiens), sequence (Q5T2D3 whole entry, looked up, the tested form may be a part): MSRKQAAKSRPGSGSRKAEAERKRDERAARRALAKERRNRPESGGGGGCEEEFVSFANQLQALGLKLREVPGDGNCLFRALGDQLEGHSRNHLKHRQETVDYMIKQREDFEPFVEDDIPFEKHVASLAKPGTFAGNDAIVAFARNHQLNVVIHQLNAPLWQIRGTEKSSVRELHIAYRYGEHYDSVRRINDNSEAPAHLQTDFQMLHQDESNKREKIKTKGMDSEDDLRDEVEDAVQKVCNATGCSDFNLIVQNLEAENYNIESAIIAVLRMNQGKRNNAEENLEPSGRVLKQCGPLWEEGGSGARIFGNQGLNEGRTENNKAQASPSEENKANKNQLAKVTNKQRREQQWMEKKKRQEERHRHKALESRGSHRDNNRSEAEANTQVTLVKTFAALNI

inhibition, inactive:
CC(C)Nc1ncnc2c1c(C(=O)N1CCCC1)c1ccccn12 -56.8%
O=S(=O)(c1cccc2cccnc12)N1CCN(C2CCCCC2)CC1 -6.63%
Cc1cccc(-c2nnc(-c3cccc(S(=O)(=O)N4CCCC4)c3)o2)c1 10.7%
O=C(CNC(=O)C1COc2ccccc2O1)Nc1ccccc1Br (stereo not given) -5.2%
COC(=O)c1ccc(NC(=O)CSc2nnc(C(C)Oc3ccccc3)n2C)cc1 (stereo not given) -2.47%
COc1ccccc1N1CCN(C(=O)CSCc2ccccc2C)CC1 -10.5%
NS(=O)(=O)c1cccc(CNC(=O)C2(c3ccccc3)CCC2)c1 0.73%
CCCNc1c(NC(=O)C2CC(=O)N(c3ccccc3)C2)c(=O)oc2ccccc12 (stereo not given) 21.6%
COc1ccc(NC(=O)c2cn(C)nc2S(=O)(=O)N2CCCCCC2)cc1 11%
O=C(Cn1cccc(-c2nc(-c3ccccc3)no2)c1=O)Nc1ccccc1F 6.4%
O[C@H]1[C@H](O)[C@H](Oc2cccc(F)c2)CC[C@H]1NCc1ccncc1 15.2%
O=C(CNS(=O)(=O)/C=C/c1ccccc1)N1CCCC(c2nc3ccccc3s2)C1 (stereo not given) -13.9%
CCN1CCC(n2c(C(F)(F)F)nc3c(OC)cccc32)CC1 5.17%
Cc1ccc(CN2C(=O)C(CC(=O)Nc3ccc(F)cc3)n3c2nc2ccccc23)cc1 (stereo not given) -8.71%
O=C(Cc1c(Cl)cccc1Cl)NCc1cccc(C(F)(F)F)c1 4.26%
CC(C)(C)C(=O)c1cn(CC(=O)N2CCc3ccccc3C2)c2ccccc12 0.535%
CC(=O)N1CCSc2ccc(S(=O)(=O)N(C)C(C)CCc3ccco3)cc21 (stereo not given) -8.61%
Cc1nccc(N2CCC(Cc3cncc(-c4cnc(C)n4C)n3)C2)n1 (stereo not given) 3.33%
Cc1cccc(Nc2cccc(C3CCCN3C(=O)c3cccnc3)n2)n1 (stereo not given) -0.95%
CCCCCCSc1ncnc2c1sc1nc(-c3ccccc3)c3c(c12)CC(C)(C)OC3 -6.83%
CCOc1ccc(S(=O)(=O)N2CCCC2c2ccco2)cc1 (stereo not given) -0.738%
CSc1nc2c(c(Nc3ccc(C(C)=O)cc3)n1)CCC2 -0.0554%
O=C(NCc1ccc(F)cc1)C1CCc2nc(N3CCCCC3)ncc2C1 (stereo not given) 1.53%
COCCN1[C@H]2CCN(Cc3ccccn3)CC[C@@H]2Oc2ccccc2S1(=O)=O 7.81%
CCN(C(=O)c1cncc(Br)c1)c1nc2ccccc2s1 -0.0268%
CC(Sc1ncnc2ccccc12)C(=O)NCc1ccc2c(c1)OCO2 (stereo not given) 12.8%
Cc1cc(CN2CC[C@H]3[C@H]2CCN3S(C)(=O)=O)oc1C -12%
O=C(Cc1cc(=O)oc2cc(O)ccc12)N1CC[C@@]2(O)CCCC[C@H]2C1 1.08%
COc1ccccc1Cn1cnc2c([nH]c3cc(OC)c(OC)cc32)c1=O 0.0298%
CCc1ccc(S(=O)(=O)N2CCC3(CC2)COCCN(Cc2cccnc2)C3)cc1 -4.96%
CCOc1ccccc1Oc1nnnn1-c1ccccc1 23%
CC(C)c1ncc(CN2CCC3(CC2)CN(S(C)(=O)=O)Cc2ccccc2O3)cn1 -4.5%
Cc1cc(S(=O)(=O)N2CC=C(c3c(C)[nH]c4ccccc34)CC2)ccc1F -29.4%
Cc1cccc(-c2c3c(=O)n(C)c(=O)n(C)c3cn2Cc2ccc(F)cc2)c1 -12.7%
CCCCC1CCC(C(=O)N2CCC(C3(C)NC(=O)NC3=O)CC2)CC1 (stereo not given) 5.45%
COc1cccc(CN2C[C@@]34CN(C(=O)C5CCC5)C[C@@H](C[C@@H]3S2(=O)=O)O4)c1 9.25%
Cc1nn(-c2ccccc2)c(C)c1S(=O)(=O)N1CCN(c2ccccn2)CC1 -4.16%
CC(C)NC(=O)c1cccc(-c2noc(-c3ccccc3Br)n2)c1 0.0532%
FC(F)(F)c1cc(N2CCCCC2)nc(-c2ccccn2)n1 -3.6%
CCC(=O)Nc1nc2cc(NC(=O)c3ccc(OC)cc3)ccc2s1 17.4%
N#Cc1c(N)nc2c(c1N)CC(C(F)(F)F)O2 (stereo not given) -4.36%
Cc1cccc(Nc2nccnc2C2CCCN2C(=O)c2ccnnc2)n1 (stereo not given) 10.1%
COc1ccc(CNC(=O)c2[nH]nc3c2CCc2ccccc2-3)cc1 -5.63%
COc1ccc(-c2ccc(CCC(=O)NCc3ccccc3)o2)cc1 0.714%
CSc1nccc(-c2ccc(F)cc2)c1C#N 11%
Cc1occc1C(=O)Nc1cc(-c2ccc(F)cc2)nn1C -0.358%
Cn1cc(C2CCCN2C(=O)c2ccc(-n3cccn3)nc2)cn1 (stereo not given) -5.62%
Cc1ccc(S(=O)(=O)N2C[C@H]3NC(=O)c4ccccc4C(=O)[C@@]3(C)C2)cc1 -3.74%
COc1ccc(CC2c3cc(OC)c(OC)cc3CCN2C(=O)c2ccc(C)c(Cl)c2)cc1OC (stereo not given) 1.03%
Cc1nn(-c2ccc(F)cc2F)c2c1C(C(=O)c1cc3ccccc3o1)CC(=O)N2 (stereo not given) -3.81%
Cn1cc(C(=O)N2CCCCC2c2nc(N)ncc2-c2ccccc2)ccc1=O (stereo not given) -2.37%
CN1C[C@H]2CCN(S(=O)(=O)c3ccc(OC(F)(F)F)cc3)C[C@H]21 5.38%

inhibition, active:
Cc1nnc(OCC(=O)Nc2ccc(OC(F)(F)F)cc2)c2ccccc12 35.8%
c1ccc(-c2ccc(NCc3ccc4c(c3)OCO4)nn2)cc1 43.5%
N#Cc1ccc(NC(=O)Nc2cccn(Cc3ccccc3F)c2=O)cc1 37.7%
